# Screening results: PubChem, National Center for Advancing Translational Sciences (NCATS)
# Pol kappa inh-1 – qHTS for Inhibitors of Polymerase Kappa; DNA polymerase kappa (Homo sapiens), Q9UBT6; purified Pol kappa, fluorescent DNA synthesis assay, 10 min; Potency, µM (doses to about 107 µM), inactives show at the highest dose activity, negative = inhibition, most hits filed as inhibitors; 0.53% of 400,000 active; also: potency is read from the fitted curve at half-maximal effect; % is scaled to controls: 0 for no effect and ±100 for the full control effect
#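 50 nM final substrate added after 15 min RT preincubation of 10 nM Pol kappa with compound; fluorescence read at 0 and 10 min.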
# FEN1 inh – qHTS Assay for the Inhibitors of Human Flap endonuclease 1 (FEN1) | P39748 | Recombinant FEN1 flap cleavage, fluorescence, 15 min | Potency, µM (highest dose often 114 µM), without a hit: at the highest dose activity change, negative = inhibition, most hits filed as inhibitors | 0.35% of 390,000 active | AID 588795, 2011; also: potency is read from the fitted curve at half-maximal effect; % is scaled to controls: 0 for no effect and ±100 for the full control effect; nearly all actives have a fitted effect of over 65% in size
#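 With each library titrated from low to high concentration, compounds met 10 nM FEN1 for 15 min at room temperature before 50 nM substrate was added; readings at 0 and 15 min fed four-parameter Hill curve fits.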
# POLB inh – qHTS Assay for Inhibitors of DNA Polymerase Beta. Pol beta primer extension/strand displacement, fluorescence kinetic. P06746. 1.3% of 340,000 active. Potency, µM (doses to about 114 µM), without a hit: at the top dose activity change, negative = inhibition, hits mostly inhibitors; also: potency is read from the fitted curve at half-maximal effect; % is scaled to controls: 0 for no effect and ±100 for the full control effect
#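 Kinetic readout of DNA synthesis with strand displacement by Pol beta. Compound and 10 nM enzyme sit 15 min at room temperature; 50 nM substrate starts the reaction, read immediately and at 10 min.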
# Pol iota inh – qHTS for Inhibitors of Polymerase Iota | Potency, µM (titrated, usually from 115 µM), for inactives: top-dose activity, negative = inhibition, usual class: inhibitors | DNA polymerase iota (Homo sapiens), Q9UNA4 | AID 588590, 2011 | Pol iota fluorescent replication assay, 10 min | 1% of 390,000 active; also: potency is read from the fitted curve at half-maximal effect
#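 Fluorescent replication assay read twice, at 0 min and 10 min after adding 50 nM (final) substrate. Enzyme (10 nM) and compounds were first incubated 15 min at room temperature; enzyme-free buffer wells were negative controls.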
# WRN helicase inh – qHTS for Inhibitors of WRN Helicase. Bifunctional 3'-5' exonuclease/ATP-dependent helicase WRN (Homo sapiens), Q14191. WRN helicase unwinding, fluorescent forked duplex, kinetic. Potency, µM (highest dose often 114 µM), inactives show at the highest dose activity change, negative = inhibition, actives largely listed as inhibitors. 0.46% of 360,000 active. AID 651768, 2012; also: potency is read from the fitted curve at half-maximal effect; % is scaled to controls: 0 for no effect and ±100 for the full control effect; nearly all actives have a fitted effect of over 55% in size
#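 Fluorescence dequenching readout, ex 525 nm/em 598 nm, kinetic mode: forked duplex DNA (100 nM final) with adjacent fluorophore and quencher unwound by WRN (20 nM final) with 2 mM ATP. Compound preincubation 15 min, room temperature.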
# Pol eta inh-1 – qHTS for Inhibitors of Polymerase Eta; recombinant Pol eta, fluorescent DNA replication assay; Potency, µM (series often up to 114 µM), inactives show top-dose activity change, negative = inhibition, hits mostly inhibitors; 1.2% of 390,000 active; also: potency is read from the fitted curve at half-maximal effect; % is scaled to controls: 0 for no effect and ±100 for the full control effect
#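 Pol eta (10 nM) was preincubated with compounds for 15 min at room temperature, after which fluorescent replication substrate (50 nM final) was added to start the reaction. Fluorescence was read kinetically at 0 and 10 min.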
# GALK confirm – Confirmation Assay for Inhibitors of Human Galactokinase (GALK). 70% of 150 active. AID 2015, 2009. Potency, µM (highest dose often 115 µM), without a hit: top-dose activity, negative = inhibition, most hits filed as inhibitors. purified GALK, Kinase-Glo ATP depletion luminescence. shares compounds with Pol eta inh-1
# Redox cycling – Confirmatory Assay for Inhibitors of Human Galactokinase (GALK): Phenol-HRP redox assay counterscreen; Potency, µM (series often up to 115 µM), inactives show top-dose activity change, negative = H2O2 signal, most hits filed as inhibitors; Phenol red-HRP H2O2 redox cycling, absorbance 600 nm; shares compounds with Pol eta inh-1; 40% of 150 active
# HEK293 viability – Secondary Assay for Inhibitors of Human Galactokinase (GALK): HEK-293 Cell Viability Assay; 10% of 170 active; HEK-293 viability, ATP luminescence (CellTiter-Glo), 24/48 h; shares compounds with Pol eta inh-1; Potency, µM (doses to about 46.1 µM), inactives show top-dose activity change, negative = cytotoxicity, hits mostly inhibitors; also: potency is read from the fitted curve at half-maximal effect; % is scaled to controls: 0 for no effect and ±100 for the full control effect
# Pol kappa inh-2 – qHTS for Inhibitors of Polymerase Kappa: Confirmatory Assay for Cherry-picked Compounds. 76% of 920 active. shares compounds with Pol eta inh-1. purified Pol-kappa, fluorescent strand-displacement substrate. Potency, µM, most hits filed as inhibitors. AID 720501, 2013; also: potency is read from the fitted curve at half-maximal effect
# Pol eta inh-2 – qHTS for Inhibitors of Polymerase Eta: Confirmatory Assay for Cherry-picked Compounds | shares compounds with Pol eta inh-1 | Pol eta primer extension, TAMRA/BHQ fluorescence, 10 min | Potency, µM, most hits filed as inhibitors | 64% of 2,600 active | AID 720502, 2013; also: potency is read from the fitted curve at half-maximal effect
# * = called active by the depositor; ? = inconclusive; / = not tested or not shown; [ ] = another dose, or the depositor's remark. Sampled rows, rich in hits. Any-hit rate of the full collection: about 2.4%. Calls follow the shape of the dose curve; as a rule, active = well fitted curve in the direction sought with a large enough effect; inconclusive = small, poorly fitted or top-dose-only effect, or another doubt; inactive = no such curve, though single readings can be large; an effect the other way counts as inactive or inconclusive.
SMILES,Pol kappa inh-1,FEN1 inh,POLB inh,Pol iota inh,WRN helicase inh,Pol eta inh-1,Pol eta inh-2,others
O=C(CSc1ncn(-c2ccccc2)n1)Nc1nc2c(s1)CCCC2,0.0%,-15.9%,31.6µM*,25.1µM*,-25.8%[57.1 µM],50.1µM*,?,
COc1ccccc1-c1nc(S(=O)(=O)c2ccccc2)c(N2CCC(C)CC2)o1,-13.1%,0.5%,-28.8%,-1.8%,/,-17.5%,/,
O=C(O)C1C2C=CC3(O2)C1C(=O)N1c2ccccc2C2OCCC2C13 (stereo unspecified),-33.3%,-1.8%,39.8µM*,?,-23.1%[57.1 µM],35.5µM*,?,
COc1cc(OC)c(-c2nn3c(-c4n[nH]c5c4CCC5)nnc3s2)cc1OC,-9.2%,-7.2%,/,-16.0%,/,/,/,
CC1(OC(=O)C2CCCC2)C(=O)C=C2C=C(c3ccsc3)N(Cc3ccco3)C=C2C1=O (stereo unspecified),25.1µM*,?,?,?,-13.9%,-14.3%,2.39*,
Cc1[nH]c2ccccc2c1/C=N/Nc1cccc(C(=O)O)c1,?,-20.1%,?,?,-12.3%,56.2µM*,?,
Cc1ccc(COC(=O)c2ccc(-c3nnn(Cc4ccc(C)cc4)n3)cc2)cc1,8.5%,-0.5%,-1.3%,?,/,2.3%,/,
Cc1cc(C)c(S(=O)(=O)NCC(c2cccs2)S(=O)(=O)c2ccccc2)c(C)c1 (stereo unspecified),-6.4%[60.1 µM],-2.2%,-1.0%,14.8%,/,-14.1%,/,
CCCCCCCC/C=C\CCCCCCCCN,-1.4%[19.4 µM],/,/,/,/,/,/,
CCOc1ccccc1NC(=O)C(NS(=O)(=O)c1ccc2c(c1)CCC(=O)N2)c1ccccc1 (stereo unspecified),-1.3%,-11.4%,25.1%,10.9%,/,-14.0%,/,
O=Cc1cn(CCC(=O)O)nc1-c1cc2ccccc2o1,?,-1.7%,17.8µM*,?,-16.1%[57.1 µM],20µM*,?,Pol kappa inh-2=21.2*
COc1cccc2cc(-c3csc(CCn4nc(C)cc4C)n3)c(=O)oc12,-15.7%,-3.2%,-1.8%,8.5%,-5.9%,?,/,
CN(C)C(=O)COc1ccccc1C(=O)OCC(=O)N(CCC#N)c1ccccc1,-21.1%,0.1%,/,8.4%,/,/,/,
O=C(Cn1c(=O)n(Cc2nc(-c3ccccc3)no2)c(=O)c2ccccc21)Nc1cccc(C(F)(F)F)c1,4.5%,14.4%,-4.5%,38.3%,/,-21.2%,/,
CCOC(=O)c1nn(-c2ccccc2)c(=O)c2c(N)scc12,-1.2%,-19.5%,-7.7%,?,?,?,/,
CN(C)c1ccc(/C=C/c2ccnc3cc(Cl)cc(Cl)c23)cc1,-12.5%,9.6%,/,-3.7%,/,/,/,
C#CCOCCOCCOCCNc1nc(N2CCN(C(=O)[C@H](CCC(=O)O)n3cc(C(N)Cc4ccc(O)cc4)nn3)CC2)nc(N2CCN(C(=O)[C@H](Cc3cc4ccccc4[nH]3)n3cc(C(N)CC(C)C)nn3)CC2)n1 (stereo partly specified),/,/,-6.0%,/,/,/,/,
COc1ccc(CC(=O)NNS(=O)(=O)c2cccc([N+](=O)[O-])c2)cc1OC,10.2%,-11.1%,29.2%,19.4%,-0.1%,-11.0%,/,
c1ccc(-c2cc(-c3nn4c(-c5ccco5)nnc4s3)c3ccccc3n2)cc1,?,-12.7%,-6.7%,?,-35.3%,?,/,
CCc1ccc(C(=O)Nc2cccc(-c3nc4cc(C(C)C)ccc4o3)c2)cc1,-0.1%,12.7%,2.0%,-9.3%,/,-18.2%,/,
O=S(=O)(c1ccccc1)N1CCC2(CCN(c3cccc(-c4ccccc4)c3)CC2)CC1,-17.6%[60.1 µM],/,/,/,/,/,/,
COc1ccc(/C=C2\SC(=S)N(NS(=O)(=O)c3ccccc3)C2=O)c(OC)c1,2.7%,-25.1%,-22.0%,-0.8%,-8.0%[11.6 µM],?,/,
CCN(CC)CCCNc1nc(-c2ccccc2)nc2ccccc12,3.1%,-23.9%,?,13.3%,-0.7%,-13.0%,/,
CC(C)S(=O)(=O)C1=NSC2=NC(=O)/C(=C\c3ccc(-c4cccc(C(=O)O)c4)o3)C(=N)N21,28.2µM*,22.4µM*,31.6µM*,5.62µM*,?,7.94µM*,30.1*,Pol kappa inh-2=16.8*
Cc1ccn2cc(CC(=O)O)nc2c1,?,6.1%,12.6µM*,?,-9.4%,14.1µM*,67.5*,
Cc1ccc2nc(Cl)nc(-c3ccccc3)c2c1,-18.9%,2.2%,-0.2%,73.1%,-6.4%,-10.4%,/,
COc1ccc(/C=N/NC(=O)c2ccc(O)cc2O)cc1CSc1ccccn1,79.4µM*,-18.7%,20µM*,?,?,14.1µM*,?,
O=C(Nc1ccc(S(=O)(=O)Nc2ncccn2)cc1)C1=NN(c2ccccc2)C(=O)CC1,-74.6%,-17.5%,0.1%,?,-9.3%[11.6 µM],35.5µM*,67.5*,
CSc1ccccc1NC(=O)c1cc2ncc(Br)cn2n1,?,40.8%,?,-82.5%,-17.9%[57.1 µM],44.7µM*,?,
O=C1Nc2ccccc2C1=NN1CCCCCC1,-7.4%,0.6%,/,109.7%,-28.2%,-2.0%,/,
